Measured values as given in PubChem BioAssay (NCI).
This is part of a sample that, as a whole, favours compounds with a hit. Of some 83,000 tested, about 20% had one in any assay.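 Activity criterion: percent growth below 10, measured after cells in 96-well plates were exposed to a single compound concentration for 48 hours.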 Values without a mark were called inactive. Activity calls are given as the source filed them.

Assays:
Assay in all cases: NCI-60 one-dose screen, 48 h (100 = growth as untreated, 0 = no growth, -100 = all killed)
Conditions in all cases: 10 µM unless noted
[1] = test system: HCT-15 colon
[2] = test system: HT29 colon
[3] = test system: SNB-75 CNS
[4] = test system: SNB-19 CNS
[5] = test system: U251 CNS
[6] = test system: PC-3 prostate
[7] = test system: SK-MEL-5 melanoma
[8] = test system: UACC-62 melanoma
[9] = test system: LOX IMVI melanoma
[10] = test system: SK-MEL-28 melanoma
[11] = test system: SK-MEL-2 melanoma
[12] = test system: SN12C renal
[13] = test system: UO-31 renal
[14] = test system: TK-10 renal
[15] = test system: ACHN renal
[16] = test system: CAKI-1 renal
[17] = test system: A498 renal
[18] = test system: CCRF-CEM leukemia
[19] = test system: MOLT-4 leukemia
[20] = test system: EKVX NSCLC

Compound | growth [1] | growth [2] | growth [3] | growth [4] | growth [5] | growth [6] | growth [7] | growth [8] | growth [9] | growth [10] | growth [11] | growth [12] | growth [13] | growth [14] | growth [15] | growth [16] | growth [17] | growth [18] | growth [19] | growth [20] [%]
CN1CCN(c2ccc3cc(-c4nc5ccccc5[nH]4)c(=O)oc3c2)CC1 | 91% | 108% | 91.8% | 118% | 99.3% | 83.2% | 74.6% | 81.6% | 87.2% | 94.9% | 105% | 93.7% | 65.5% | 119% | 89.3% | 84.8% | 86.3% | 73.6% | 88.4% | 
CCN(CC)c1cc(/C=C/c2ccc(OC)c(OC)c2)nc2cc(F)c(F)cc12 | 80.1% | 103% | -68.5% (active) | -33.1% (active) | -62.3% (active) | 65.6% | 93.3% | 10.4% | 25.9% | 98.2% | -58.2% (active) | 57% | 75.3% | -28.6% (active) | -50.9% (active) | 46.8% | -2.91% (active) | 29.7% | 49.2% | 
CN1CCN(CCCOc2ccc3nc(Nc4ccc(C(F)(F)F)c(Cl)c4)ccc3c2)CC1 | -36.9% (active) | -67.2% (active) | 4.61% (active) | -41.2% (active) | -62.3% (active) | 8.45% (active) | 34.1% | -36.3% (active) | -83.1% (active) | -73.2% (active) | 8.88% (active) | 25% | -8.8% (active) | 18.9% |  | 3.08% (active) | 63.3% | 3.91% (active) | -35.7% (active) | 38.7
O=S(=O)(NCCCNc1cc(-c2cn(-c3ccccc3)nc2-c2cccc(O)c2)ccn1)c1ccc(Br)cc1 | -18.7% (active) | -24.4% (active) | 25.8% | 27.3% | 4.89% (active) | 4.26% (active) | -56.3% (active) | -5.16% (active) | -29.5% (active) | -36.2% (active) | -5.21% (active) | 16.5% | 3.1% (active) | 32.2% |  | 13% | 25.2% | 12.2% | -5.44% (active) | 30.5
CCC(=O)Nc1ccccc1C#C/C=C\C#Cc1ccccc1SC | 43.9% | 29.6% | 60.6% | 79.3% | 48.9% | 51.9% | 23.8% | 40.1% | 57.9% | 81.2% | 28% | 82.1% |  | 71.5% | 77.7% | 70.6% | 59.9% | 26.9% | 40.7% | 65.6
O=C(Nc1cccc(C(F)(F)F)c1)Nc1ccc(OCc2nnc(-c3ccccc3)o2)c(F)c1 | 26.7% | 43.2% | 19.2% | 46.6% | 29.5% | 5.14% (active) | 56.2% | 41.4% | 46.8% | 62.5% | 67.8% | 52.8% | 26.9% | 60.2% | 6.63% (active) | 36.9% | 43.5% | 8.15% (active) | 17% | 
COc1ccc2c(c1)C=CC(C#N)N2C(=O)c1ccccc1 (stereo not given) | 9.74% (active) | 5.77% (active) | -14.7% (active) | 43.8% | 28.6% | 19% | -6.27% (active) | 26.3% | 20% | 58.9% | 67.4% | 38.4% | 53% | 70.9% |  | 23.6% | -5.22% (active) | 15.2% | 11.9% | 49.8
Nc1nc(Cl)c2c(ncn2Cc2ccc(CCl)cc2)n1 | 84.9% | 91% | 100% | 93.2% | 81.4% | 77.6% | 70.3% | 78.4% | 69.7% | 101% | 98.6% | 93.4% |  | 78.9% | 83.3% | 102% | 97.3% | 1.58% (active) | 103% | 103
O=C(/C=C/CN1CCOCC1)Nc1cc2c(Nc3cccc(Cl)c3F)ncnc2cc1OCCOC(F)F | 69.2% | 66.3% | 63% | 81.7% | 94.1% | 58.9% | 86.9% | 72% | 80.7% | 101% | 95.9% | 61.8% | 36.8% | 57.3% |  | 24.9% | 7.02% (active) | 102% | 77.3% | 29.5
CC(C)(C)c1cn2cccc(C(=O)N3CCN(CC(=O)Nc4ccc(Cl)cc4C(=O)c4ccccc4Cl)CC3)c2n1 | 47.5% | 22.2% | 78.4% | 73.2% | 43.4% | 17.6% | 12.5% | 57.6% | 63.5% | 89.8% | 65.4% | 72.6% |  | 69% | 44.8% | 67.5% | -0.735% (active) | 27.9% | 16.4% | 40.8
CCCn1c(=S)sc2c(Cl)nc(C)nc21 | 12.7% | 84% | 8.62% (active) | 93.5% | 79% | 100% | 108% | 54.7% | -78.5% (active) | 102% | 1.85% (active) | 113% |  | 137% | 83.1% | 63.8% | 98.5% | 72% | 116% | 106
CCCCCC/C=C\CCCCCCCCOc1ccc(CCOP(=O)(O)OCC[N+](C)(C)C)cc1 | 85% | 30.2% | 75.3% | 39.4% | 27.5% | 14.8% | 84.9% | 71.1% | 81.3% | 95.5% | 91% | 91.4% | 83.2% | 23.5% | 91.7% |  | 95.6% |  | 54.1% | 95.3
COc1cc(/C=C2\CCCC3=C2N=C2SC(C)=NN2C3c2cc(OC)c(OC)c(OC)c2)cc(OC)c1OC (stereo not given) | -20.6% (active) | 13.9% | -7.84% (active) | 32.3% | 20.9% | 57.7% | 45.2% | -31.2% (active) | -67.6% (active) | 26.3% | 77.5% | -5.64% (active) | 8.14% (active) | 75.9% | -7.34% (active) | -38.1% (active) | -0.731% (active) | -10% (active) | -7.59% (active) | 
CCC(c1ccc(OC)cc1)C(CC)c1ccc(OCC[N+](C)(C)C)cc1 (stereo not given) | 91.5% | 28.4% | 40% | 19.3% | 18.9% | 45.3% | 15.4% | 30.3% | 42.9% | 45.1% | 94% | 34.1% |  | 76.4% | 91% | 99.2% | 93.2% | 58.8% | 51.8% | 81.1
COc1ccc(OC)c(/C=C2\Oc3cc(OCCN4CCCC4)ccc3C2=O)c1 | 93.7% | 23.8% | 95.7% | 94.3% | 89.5% | 91.5% | 89.2% | 100% | 90.3% | 101% | 106% | 92.8% |  | 110% | 92.7% | 79.7% | 78.2% |  | 87.5% | 95.2
O=C1CCCCC=C1C[N+](=O)[O-] | 75.2% | 83.3% | 105% | 97.5% | 88.4% | 85.5% | 71.9% | 91.8% | 81.1% | 89.2% | 102% | 95.7% | 53.5% | 107% |  |  | 117% | 54.2% | 42.5% | 103
CCc1cccc(C)c1NC(=O)c1sc2nc3c(cc2c1N)C(=O)CCC3 | 32.8% | 6.1% (active) | -2.83% (active) | 67.9% | 2.81% (active) | 23.3% | 17% | 46.5% | 37.9% | 42.9% | 27.5% | 51.5% | 50.1% | 51.5% | 51.9% | 45.8% | -9.18% (active) | 9.81% (active) | 18% | 
